Assay results from PubChem BioAssay AID1159580 (chemical genetic matrix, 2015).
Values joined by “and” are separate entries in the source; they are usually repeats but may differ in a detail not shown here. Identical values can stand only once. In all, about 5,500 compounds went through this assay and about 2,000 (36%) were called active. Not shown: some 18% with an inconclusive outcome. No stated cut-off is given here; in the data, active means normalized growth mostly below about 0.91 (no sharp cut-off); inconclusive means no clear call, values can overlap the other calls; inactive means mostly above about 0.92. This is one part of the list.

Assay: chemical genetic growth profiling, strain panel (AID 1159580);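 further: tested at 20 µM; growth read once vehicle control cultures reached saturation at 30 °C; 1 = growth at the plate median or of vehicle wells; lower values mean less growth of the strain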
Conditions: S. cerevisiae deletion strains, growth OD

Measured: normalized growth

COC(=O)[C@@H]1OC(=O)C2OC23[C@@]1(C)CCC1[C@]2(C)C(C[C@@H](O)[C@]13C)C(C)(C)[C@H](OC(C)=O)C[C@@H]2OC(C)=O (stereo not given in full)
inactive: locus YAL021C, strain ccr4, active compounds read low 1 | locus YAL026C, strain drs2, active compounds read low 1.01 | locus YAL030W, strain snc1, active compounds read low 1 | locus YBL061C, strain skt5, active compounds read low 1 | locus YBR009C, strain hhf1, active compounds read low 1.03 | locus YBR021W, strain FUR4, active compounds read low 0.993 | locus YBR023C, strain chs3, active compounds read low 0.997 | locus YBR171W, strain sec66, active compounds read low 0.995 | locus YBR229C, strain ROT2, active compounds read low 1.01 | locus YBR231C, strain swc5, active compounds read low 1.01 | locus YBR279W, strain paf1, active compounds read low 1 | locus YCL011C, strain gbp2, active compounds read low 1.01 | locus YCL016C, strain dcc1, active compounds read low 1 | locus YCL029C, strain bik1, active compounds read low 1.01 | locus YCL069W, strain vba3, active compounds read low 0.996 | locus YCR088W, strain abp1, active compounds read low 0.991 | locus YDL005C, strain med2, active compounds read low 0.987 | locus YDL035C, strain GPR1, active compounds read low 1.05 | locus YDL040C, strain nat1, active compounds read low 1 | locus YDL074C, strain BRE1, active compounds read low 1.06 | locus YDL101C, strain DUN1, active compounds read low 1.02 | locus YDL134C, strain PPH21, active compounds read low 1.02 | locus YDL185W, strain tfp1, active compounds read low 1.01 | locus YDL192W, strain arf1, active compounds read low 1.01 | locus YDR001C, strain nth1, active compounds read low 0.997 | locus YDR069C, strain doa4, active compounds read low 1.01 | locus YDR101C, strain arx1, active compounds read low 1.03 | locus YDR137W, strain rgp1, active compounds read low 1.03 | locus YDR150W, strain NUM1, active compounds read low 1.01 | locus YDR159W, strain sac3, active compounds read low 0.985 | locus YDR162C, strain NBP2, active compounds read low 1.03 | locus YDR195W, strain ref2 0.988 | locus YDR297W, strain sur2, active compounds read low 0.989 | locus YDR318W, strain mcm21, active compounds read low 0.995 | locus YDR334W, strain swr1, active compounds read low 1 | locus YDR335W, strain msn5, active compounds read low 1 | locus YDR388W, active compounds read low 1.01 | locus YDR392W, strain spt3, active compounds read low 1.01 | locus YDR502C, strain sam2, active compounds read low 1 | locus YEL003W, strain gim4, active compounds read low 1 | locus YEL037C, strain rad23, active compounds read low 1 | locus YEL061C, strain CIN8 (second series), active compounds read low 0.986 | locus YEL061C, strain CIN8, active compounds read low 1.01 | locus YER015W, strain faa2, active compounds read low 0.994 | locus YER016W, strain bim1, active compounds read low 1 | locus YER110C, active compounds read low 0.995 | locus YER111C, strain swi4, active compounds read low 1 | locus YER155C, strain BEM2 (second series), active compounds read low 1.01 | locus YER155C, strain BEM2, active compounds read low 0.989 | locus YER167W, strain BCK2, active compounds read low 1.02 | locus YFR010W, strain ubp6, active compounds read low 1.02 | locus YGL078C, strain dbp3, active compounds read low 1.01 | locus YGL086W, strain mad1, active compounds read low 0.996 | locus YGL167C, strain pmr1, active compounds read low 1 | locus YGL173C, strain kem1, active compounds read low 1 | locus YGL227W, strain vid30, active compounds read low 1.01 | locus YGL240W, strain doc1, active compounds read low 1 | locus YGL248W, strain PDE1, active compounds read low 1.01 | locus YGL253W, strain hxk2, active compounds read low 1.01 | locus YGR135W, strain pre9, active compounds read low 0.971 | locus YGR252W, strain gcn5, active compounds read low 0.966 | locus YHR013C, strain ard1, active compounds read low 0.989 | locus YHR027C, strain rpn1, active compounds read low 1 | locus YHR030C, strain SLT2, active compounds read low 0.998 | locus YHR079C, strain IRE1 (second series), active compounds read low 1 | locus YHR079C, strain IRE1, active compounds read low 1.01 | locus YHR094C, strain hxt1, active compounds read low 1.01 | locus YHR129C, strain ARP1, active compounds read low 0.999 | locus YHR142W, strain chs7, active compounds read low 1 | locus YHR200W, strain rpn10, active compounds read low 1.01 | locus YIL066C, strain RNR3, active compounds read low 1.03 | locus YIL073C, strain SPO22, active compounds read low 1.03 | locus YIL125W, strain kgd1, active compounds read low 0.997 | locus YIR030C, strain dcg1, active compounds read low 0.992 | locus YJL092W, strain hpr5, active compounds read low 0.997 | locus YJL095W, strain BCK1 (second series), active compounds read low 0.989 | locus YJL095W, strain BCK1, active compounds read low 1 and 0.991 | locus YJL115W, strain asf1, active compounds read low 0.995 | locus YJL129C, strain trk1, active compounds read low 0.995 | locus YJL134W, strain LCB3, active compounds read low 1.01 | locus YJL154C, strain vps35, active compounds read low 1.01 | locus YJL164C, strain tpk1, active compounds read low 1.02 | locus YJL166W, strain qcr8, active compounds read low 1.01 | locus YJL168C, strain set2, active compounds read low 0.998 | locus YJL187C, strain SWE1 (second series), active compounds read low 1 | locus YJL187C, strain SWE1, active compounds read low 1.01 | locus YJR066W, strain TOR1, active compounds read low 0.913 | locus YKL009W, strain mrt4, active compounds read low 0.998 | locus YKL068W, active compounds read low 1 | locus YKL085W, strain MDH1 (second series), active compounds read low 0.999 | locus YKL085W, strain MDH1, active compounds read low 0.999 | locus YKL160W, strain elf1, active compounds read low 1 | locus YKL190W, strain CNB1, active compounds read low 1.01 | locus YKR001C, strain vps1, active compounds read low 1.01 | locus YKR026C, strain gcn3, active compounds read low 0.993 | locus YKR091W, strain srl3, active compounds read low 0.999 | locus YLL001W, strain dnm1, active compounds read low 1.01 | locus YLL026W, active compounds read low 0.998 | locus YLL041C, strain sdh2, active compounds read low 0.995 | locus YLR027C, strain aat2, active compounds read low 1.01 | locus YLR039C, strain RIC1, active compounds read low 1.12 | locus YLR058C, strain SHM2, active compounds read low 1.02 | locus YLR102C, strain apc9, active compounds read low 1 | locus YLR113W, strain HOG1, active compounds read low 1.08 | locus YLR221C, strain rsa3, active compounds read low 0.999 | locus YLR258W, strain gsy2, active compounds read low 1.01 | locus YLR262C, strain YPT6 (second series), active compounds read low 0.997 | locus YLR268W, strain sec22, active compounds read low 1.02 | locus YLR320W, strain mms22, active compounds read low 1 | locus YLR330W, strain CHS5, active compounds read low 1.01 | locus YLR342W, strain FKS1, active compounds read low 1 | locus YLR357W, strain rsc2, active compounds read low 0.969 | locus YLR370C, strain arc18, active compounds read low 1.01 | locus YLR371W, strain rom2, active compounds read low 0.988 | locus YLR384C, strain iki3, active compounds read low 0.988 | locus YLR418C, strain cdc73, active compounds read low 0.972 | locus YML016C, strain PPZ1, active compounds read low 1.01 | locus YML032C, strain rad52, active compounds read low 1.01 | locus YML120C, strain ndi1, active compounds read low 0.994 | locus YML124C, strain tub3, active compounds read low 0.987 | locus YMR058W, strain fet3, active compounds read low 1.01 | locus YMR078C, strain ctf18, active compounds read low 1 | locus YMR125W, strain sto1, active compounds read low 0.987 | locus YMR129W, active compounds read low 0.996 | locus YMR205C, strain PFK2, active compounds read low 1.01 | locus YMR223W, strain ubp8, active compounds read low 0.985 | locus YMR231W, strain pep5, active compounds read low 0.994 | locus YMR307W, strain GAS1, active compounds read low 0.996 | locus YNL067W, strain RPL9B, active compounds read low 1.01 | locus YNL071W, strain lat1, active compounds read low 0.997 | locus YNL183C, strain NPR1, active compounds read low 0.95 | locus YNL209W, strain ssb2, active compounds read low 1.01 | locus YNL233W, strain BNI4, active compounds read low 1.01 | locus YNL248C, strain rpa49, active compounds read low 0.997 | locus YNL250W, strain rad50, active compounds read low 1 | locus YNL271C, strain bni1, active compounds read low 1.01 | locus YNL298W, strain CLA4, active compounds read low 1.01 | locus YNL307C, strain MCK1, active compounds read low 1.01 | locus YNL322C, strain KRE1 (second series), active compounds read low 0.998 | locus YNL322C, strain KRE1, active compounds read low 1.02 | locus YNR049C, strain mso1, active compounds read low 0.988 | locus YNR052C, strain pop2, active compounds read low 0.996 | locus YOL012C, strain htz1 0.946 | locus YOL147C, strain pex11, active compounds read low 0.998 | locus YOR001W, strain rrp6, active compounds read low 1.03 | locus YOR061W, strain CKA2, active compounds read low 1.02 | locus YOR069W, strain VPS5, active compounds read low 1.01 | locus YOR070C, strain gyp1, active compounds read low 1 | locus YOR080W, strain dia2, active compounds read low 1.01 | locus YOR083W, strain WHI5, active compounds read low 1 | locus YOR106W, strain vam3, active compounds read low 1.02 | locus YOR136W, strain idh2, active compounds read low 0.989 | locus YOR144C, strain elg1, active compounds read low 1.01 | locus YOR184W, strain ser1, active compounds read low 1.01 | locus YOR231W, strain MKK1, active compounds read low 1.01 | locus YOR265W, strain rbl2, active compounds read low 0.983 | locus YOR270C, strain vph1, active compounds read low 1.02 | locus YOR290C, strain snf2, active compounds read low 1 | locus YOR316C, strain cot1, active compounds read low 1 | locus YPL051W, strain arl3, active compounds read low 1.01 | locus YPL055C, strain LGE1, active compounds read low 1.03 | locus YPL078C, strain atp4, active compounds read low 1.01 | locus YPL106C, strain sse1, active compounds read low 0.999 | locus YPL240C, strain hsp82, active compounds read low 1 | locus YPL256C, strain CLN2, active compounds read low 1.01 | locus YPR119W, strain clb2, active compounds read low 1 | locus YPR141C, strain kar3, active compounds read low 1 | locus YPR163C, strain tif3, active compounds read low 1.01 | locus YPR167C, strain met16, active compounds read low 1 | strain wtn01, active compounds read low 1
